Compounds without any hit were thinned out: in the full panel of roughly 83,000, 20% have a hit.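 A percent growth of 40 corresponds to 60% growth inhibition; 0 means no net growth; -100 means all cells died. Active threshold: below 10.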 Active and inactive are the calls of the source.
How the values were obtained:
Test in all cases: NCI-60 one-dose screen, 48 h (100 = growth as untreated, 0 = no growth, -100 = all killed)
HCT-15 colon = details: 10 µM unless noted
HT29 colon = details: 10 µM unless noted
SNB-75 CNS = details: 10 µM unless noted
SNB-19 CNS = details: 10 µM unless noted
U251 CNS = details: 10 µM unless noted
PC-3 prostate = details: 10 µM unless noted
UACC-62 melanoma = details: 10 µM unless noted
LOX IMVI melanoma = details: 10 µM
SK-MEL-2 melanoma = details: 10 µM unless noted
EKVX NSCLC = details: 10 µM unless noted
SN12C renal = details: 10 µM unless noted
UO-31 renal = details: 10 µM unless noted
ACHN renal = details: 10 µM unless noted
CAKI-1 renal = details: 10 µM unless noted
CCRF-CEM leukemia = details: 10 µM unless noted
MOLT-4 leukemia = details: 10 µM unless noted
SK-MEL-5 melanoma = details: 10 µM unless noted
SK-MEL-28 melanoma = details: 10 µM unless noted
TK-10 renal = details: 10 µM unless noted
A498 renal = details: 10 µM unless noted

Measured: growth

O=C1/C(=C\c2ccc([N+](=O)[O-])cc2)CS(=O)(=O)C/C1=C/c1ccc([N+](=O)[O-])cc1
active: HCT-15 colon -86.7% | HT29 colon -57.7% | SNB-75 CNS -89.6% | SNB-19 CNS -96.3% | U251 CNS -86.6% | PC-3 prostate -81.6% | UACC-62 melanoma -90.7% | LOX IMVI melanoma -82.8% | SK-MEL-2 melanoma -35.9% | EKVX NSCLC -63.4% | SN12C renal -41.1% | UO-31 renal -95.4% | ACHN renal -98.8% | CAKI-1 renal -92.3% | CCRF-CEM leukemia -31.6% | MOLT-4 leukemia -34.7%

O=[N+]([O-])c1cc(-c2ccccc2)c(O)c([N+](=O)[O-])c1
inactive: HCT-15 colon 79.4% | HT29 colon 92.4% | SNB-75 CNS 74.3% | SNB-19 CNS 68.2% | U251 CNS 84.2% | SK-MEL-5 melanoma 29.2% | UACC-62 melanoma 32% | LOX IMVI melanoma 82.9% | SK-MEL-28 melanoma 66.2% | SK-MEL-2 melanoma 75.2% | SN12C renal 73.7% | TK-10 renal 89.2% | ACHN renal 87.7% | A498 renal 82.3% | CCRF-CEM leukemia 16.3% | MOLT-4 leukemia 71.9%

O=C(Cc1ccccc1)C(F)(F)F
inactive: HCT-15 colon 107% | HT29 colon 112% | SNB-75 CNS 92.4% | SNB-19 CNS 109% | U251 CNS 97.8% | PC-3 prostate 96.3% | UACC-62 melanoma 104% | LOX IMVI melanoma 96.5% | SK-MEL-28 melanoma 99.2% | SK-MEL-2 melanoma 107% | EKVX NSCLC 99.1% | SN12C renal 103% | TK-10 renal 103% | ACHN renal 106% | CAKI-1 renal 89.8% | A498 renal 102% | CCRF-CEM leukemia 98.4% | MOLT-4 leukemia 82.7%

CCC1CCCCN1C(=S)N/N=C(\C)c1ccccn1 (centres undefined)
active: HT29 colon -19.5% | U251 CNS 6.56% | SK-MEL-5 melanoma -61.5% | UACC-62 melanoma -39.8% | LOX IMVI melanoma 6.45% | SK-MEL-2 melanoma -11.9% | SN12C renal 7.07% | UO-31 renal -17.6% | ACHN renal 7% | A498 renal -21.9%
inactive: HCT-15 colon 27.3% | SNB-75 CNS 16.1% | SNB-19 CNS 16.2% | SK-MEL-28 melanoma 28% | EKVX NSCLC 10.9% | CAKI-1 renal 10.4% | MOLT-4 leukemia 13.3%

Cc1cc(C(=O)c2ccc(Cl)cc2)ccc1O
inactive: HCT-15 colon 112% | HT29 colon 99.1% | SNB-75 CNS 96% | SNB-19 CNS 116% | U251 CNS 101% | SK-MEL-5 melanoma 95.3% | UACC-62 melanoma 89.8% | LOX IMVI melanoma 99.3% | SK-MEL-28 melanoma 105% | SK-MEL-2 melanoma 125% | EKVX NSCLC 81% | SN12C renal 89.3% | UO-31 renal 84.7% | TK-10 renal 87% | ACHN renal 87.3% | CAKI-1 renal 90.5% | A498 renal 76.1% | CCRF-CEM leukemia 96.9% | MOLT-4 leukemia 102%

CCCCCCCCCCCC[n+]1ccc(CCCCCCCCC)cc1
inactive: CAKI-1 renal 23.4%
active: HCT-15 colon -48% | HT29 colon -84% | SNB-75 CNS -70% | SNB-19 CNS -74.5% | U251 CNS -94.6% | SK-MEL-5 melanoma -96.8% | UACC-62 melanoma -76.9% | LOX IMVI melanoma -94.6% | SK-MEL-28 melanoma -70.9% | SK-MEL-2 melanoma -48.1% | SN12C renal -70.9% | UO-31 renal -19.4% | TK-10 renal -31.4% | ACHN renal -80.7% | A498 renal -25.4% | CCRF-CEM leukemia -34.9% | MOLT-4 leukemia -44.7%

Cc1cc(C)c([I+]c2c(C)cc(C)cc2C)c(C)c1
inactive: HCT-15 colon 25.7% | TK-10 renal 12.7% | CAKI-1 renal 29.2% | A498 renal 45%
active: HT29 colon -10.5% | SNB-75 CNS -60% | SNB-19 CNS -78.3% | U251 CNS -88.7% | SK-MEL-5 melanoma -96.8% | UACC-62 melanoma -92.6% | LOX IMVI melanoma -89.2% | SK-MEL-28 melanoma -61.4% | SK-MEL-2 melanoma -44.1% | EKVX NSCLC 4.01% | UO-31 renal -20.4% | ACHN renal -16.1% | CCRF-CEM leukemia -29.5% | MOLT-4 leukemia -41.1%

COc1cc(/C=C/C(=O)CC(=O)/C=C/c2ccc(O)c(OC)c2)ccc1O
active: HT29 colon -20.3% | SNB-75 CNS 7.11% | LOX IMVI melanoma 8.79% | CCRF-CEM leukemia 5.28%
inactive: HCT-15 colon 13.8% | SNB-19 CNS 48.2% | U251 CNS 18.5% | SK-MEL-5 melanoma 71% | UACC-62 melanoma 53.5% | SK-MEL-2 melanoma 81.1% | SN12C renal 79% | UO-31 renal 13% | TK-10 renal 69.7% | ACHN renal 72.9% | CAKI-1 renal 64.3% | A498 renal 101% | MOLT-4 leukemia 31.4%

O=C(CCl)N1c2ccccc2Sc2c1ccc1ccccc21
active: CCRF-CEM leukemia 6.54%
inactive: HCT-15 colon 39% | HT29 colon 69.4% | SNB-75 CNS 60.2% | SNB-19 CNS 88.9% | U251 CNS 63.8% | SK-MEL-5 melanoma 84.5% | UACC-62 melanoma 78% | SK-MEL-28 melanoma 111% | SK-MEL-2 melanoma 82.7% | EKVX NSCLC 96.1% | SN12C renal 73.8% | UO-31 renal 70.4% | TK-10 renal 119% | CAKI-1 renal 80.7% | A498 renal 110% | MOLT-4 leukemia 12%

Oc1ccc2c(c1)CCc1ccccc1-2
inactive: HCT-15 colon 92.6% | HT29 colon 95% | SNB-75 CNS 56.1% | SNB-19 CNS 102% | U251 CNS 95.9% | SK-MEL-5 melanoma 97.8% | UACC-62 melanoma 104% | LOX IMVI melanoma 107% | SK-MEL-28 melanoma 105% | SK-MEL-2 melanoma 115% | SN12C renal 107% | UO-31 renal 90.3% | ACHN renal 109% | CAKI-1 renal 101% | A498 renal 68.6% | CCRF-CEM leukemia 97.3% | MOLT-4 leukemia 103%

Oc1ccccc1N=Cc1ccccc1
inactive: HCT-15 colon 58.5% | HT29 colon 102% | SNB-75 CNS 132% | SNB-19 CNS 93.7% | U251 CNS 89.9% | SK-MEL-5 melanoma 65.2% | UACC-62 melanoma 98.8% | LOX IMVI melanoma 54.7% | SK-MEL-28 melanoma 119% | SK-MEL-2 melanoma 82.4% | SN12C renal 81.7% | UO-31 renal 67.4% | TK-10 renal 122% | ACHN renal 85.1% | CAKI-1 renal 97.7% | A498 renal 97.7% | CCRF-CEM leukemia 86.6% | MOLT-4 leukemia 81.2%

CCOc1ccc(C(C[N+](=O)[O-])Sc2ccccc2N)cc1 (centres undefined)
inactive: SNB-75 CNS 61.3% | SNB-19 CNS 46.2% | PC-3 prostate 10.7% | UACC-62 melanoma 64.6% | SK-MEL-2 melanoma 98.7% | TK-10 renal 106% | ACHN renal 55.4% | CAKI-1 renal 64.6% | A498 renal 109% | CCRF-CEM leukemia 30.3%
active: HCT-15 colon -11.3% | HT29 colon -49.7% | U251 CNS 9.82% | SK-MEL-28 melanoma -36.4% | MOLT-4 leukemia 4.52%

CCOc1ccc(C(CN2CCOCC2)C(C)=O)cc1OC (centres undefined)
active: CAKI-1 renal -89.9%
inactive: HCT-15 colon 54.2% | HT29 colon 107% | SNB-75 CNS 85.9% | SNB-19 CNS 103% | U251 CNS 95.9% | PC-3 prostate 101% | UACC-62 melanoma 93.6% | LOX IMVI melanoma 68.9% | SK-MEL-28 melanoma 102% | SK-MEL-2 melanoma 111% | EKVX NSCLC 96.2% | SN12C renal 86.6% | UO-31 renal 75.4% | TK-10 renal 49.8% | ACHN renal 79.6% | A498 renal 92.2% | CCRF-CEM leukemia 52.7% | MOLT-4 leukemia 87.2%

COc1ccc2nc3cc([N+](=O)[O-])ccc3c(NNc3ccccc3)c2c1
inactive: HCT-15 colon 69.4% | HT29 colon 94% | SNB-75 CNS 23.5% | SNB-19 CNS 73% | U251 CNS 29.1% | SK-MEL-5 melanoma 88.5% | UACC-62 melanoma 74.6% | LOX IMVI melanoma 84.2% | SK-MEL-28 melanoma 97.1% | SK-MEL-2 melanoma 74.9% | EKVX NSCLC 83.1% | SN12C renal 92.4% | TK-10 renal 60% | CAKI-1 renal 86.1% | CCRF-CEM leukemia 90.6% | MOLT-4 leukemia 128%

Cc1ccc(Nc2ccc(O)c3c2C(=O)c2c(O)ccc(Nc4ccc(C)cc4)c2C3=O)cc1
inactive: HCT-15 colon 94.8% | HT29 colon 106% | SNB-75 CNS 99.4% | SNB-19 CNS 91.6% | U251 CNS 99.8% | PC-3 prostate 90.7% | UACC-62 melanoma 105% | LOX IMVI melanoma 96.9% | SK-MEL-28 melanoma 112% | SK-MEL-2 melanoma 118% | SN12C renal 106% | UO-31 renal 82.7% | CAKI-1 renal 92.9% | A498 renal 97.4% | CCRF-CEM leukemia 95.5% | MOLT-4 leukemia 109%

CN1CCC(c2ccccc2)(c2ccccc2)C(=O)C1
inactive: HCT-15 colon 70.2% | HT29 colon 81.7% | SNB-75 CNS 58% | SNB-19 CNS 90.7% | U251 CNS 91.3% | PC-3 prostate 85.7% | SK-MEL-28 melanoma 119% | SK-MEL-2 melanoma 122% | EKVX NSCLC 47.3% | SN12C renal 101% | TK-10 renal 76.4% | ACHN renal 102% | CAKI-1 renal 71.2% | A498 renal 106% | CCRF-CEM leukemia 29.1% | MOLT-4 leukemia 92.7%

Cc1cc(I)nc2ccccc12
inactive: HCT-15 colon 105% | HT29 colon 109% | SNB-75 CNS 99.7% | SNB-19 CNS 107% | U251 CNS 110% | SK-MEL-5 melanoma 104% | UACC-62 melanoma 117% | LOX IMVI melanoma 100% | SK-MEL-28 melanoma 112% | SK-MEL-2 melanoma 110% | EKVX NSCLC 101% | SN12C renal 109% | UO-31 renal 91.7% | TK-10 renal 113% | ACHN renal 107% | CAKI-1 renal 98.7% | A498 renal 117% | CCRF-CEM leukemia 92.2% | MOLT-4 leukemia 101%

CC(C)(C)c1ccc(O)c(Br)c1
active: CCRF-CEM leukemia 7.22%
inactive: HCT-15 colon 104% | HT29 colon 103% | SNB-75 CNS 77% | SNB-19 CNS 95.9% | U251 CNS 106% | SK-MEL-5 melanoma 96.4% | UACC-62 melanoma 98.2% | LOX IMVI melanoma 98.3% | SK-MEL-28 melanoma 102% | SK-MEL-2 melanoma 126% | SN12C renal 94.6% | TK-10 renal 111% | ACHN renal 104% | CAKI-1 renal 96.4% | A498 renal 73.4% | MOLT-4 leukemia 112%

From PubChem BioAssay (NCI)
